# Hits are enriched below; roughly 7.9% of the tested compounds scored in any of these assays.
# MARV entry inh: inhibitors of Marburg virus binding or cell entry; AID 540276; Marburg virus pseudotyped entry inhibition, cell reporter; 300,000 compounds, 1.8% hits; Potency, µM (top dose mostly 37.8 µM), for inactives: top-dose activity change, negative = inhibition, hits mostly inhibitors; calls by dose curve; tested in HEK293 cells; also: potency is read from the fitted curve at half-maximal effect
# HCMV antiviral: inhibitors of human cytomegalovirus; HFF cells, HCMV-luciferase reporter, 72 h; stronger effect = lower value; activity change, negative = inhibition, % at 57.5 µM; 410,000 compounds, 4.5% hits; AID 1259415; in the data active = activity change below about -60%; inconclusive = no clear call, values can overlap the other calls; inactive = above about -39%
#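 Human foreskin fibroblasts infected with luciferase-reporter HCMV at MOI 1 PFU/cell, compounds at two doses. Luciferase measured 72 h post infection; normalized to buffer-only basal and Salinomycin (10uM) controls.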
# FMDV inh: foot and mouth disease virus antiviral activity; FMDV antiviral cell-based qHTS; Potency, µM (doses to about 57.9 µM), for inactives: top-dose activity change, negative = inhibition, actives largely listed as inhibitors; 410,000 compounds, 1.2% hits; AID 1159524; calls by dose curve; tested in HEK293T cells; also: read-out not given here; potency is read from the fitted curve at half-maximal effect; nearly all actives have a fitted effect of over 45% in size
# HCV inh: inhibitors of hepatitis C virus infection. Huh7.5.1 HCVcc-Cre infection, luciferase reporter, 44 h. AID 651820. 340,000 compounds, 3.4% hits. Potency, µM (top dose mostly 41.8 µM), for the others: at the top dose activity change, negative = inhibition, most hits filed as inhibitors; active = well fitted inhibition curve with a large enough effect; inconclusive = small, poorly fitted or top-dose-only effect, or another doubt; inactive = no such curve, though single readings can be large or run the other way; also: potency is read from the fitted curve at half-maximal effect
#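 A cell-based infection assay in which seeded cells (1,000 per well) receive test compound after 4 h, are inoculated with HCVcc-Cre at approximately 0.5 moi, and are incubated 44 h before luminescence detection.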
# LASV entry inh: Lassa virus entry inhibition. Lassa virus pseudotype entry inhibition, cell reporter. 300,000 compounds, 1.2% hits. Potency, µM (doses to about 37.9 µM), for the others: at the top dose activity change, negative = inhibition, most hits filed as inhibitors; calls by dose curve; tested in HEK293 cells; also: potency is read from the fitted curve at half-maximal effect; nearly all actives have a fitted effect of over 50% in size
# An asterisk follows results filed as active; ? = inconclusive; / = no result shown; [ ] = another dose, or the depositor's remark. % is scaled to controls: 0 for no effect and ±100 for the full control effect.
SMILES,MARV entry inh,HCMV antiviral,FMDV inh,HCV inh,LASV entry inh
CC(=O)c1cccc(NC(=O)c2ccc3c(c2)CCCC3)c1,/,120.7,35.2%,11.2µM*,/
O=C(Nc1cnc(N2CCN(c3ccccc3)CC2)c(C(=O)O)c1)c1cccs1,/,16.7,-12.6%,/,14.1%[46.1 µM]
Cc1ccc(S(=O)(=O)N(C)C)cc1NC(=S)NC(C)CCCC(C)C (stereo not given),?,-73.0*,?,?,?
Cc1ccc(S(=O)(=O)Nc2ccccc2C(=O)OC(C)C(=O)Nc2ccc3ccccc3c2)cc1[N+](=O)[O-] (stereo not given),?,?,0.0%,7.2%,-4.1%
CCOC(=O)c1cnc2c(OC)cccc2c1NCc1cccnc1,/,-62.3*,?,-18.4%,/
CCN1CCN(c2nc(Nc3cccc(OC)c3)nc(N)c2[N+](=O)[O-])CC1,/,81.9,-27.9%,?,/
COc1ccc(C(=O)Nc2nnc(S(=O)(=O)N3CCCc4ccccc43)s2)cc1,/,34.3,43.0%,/,14.0%[46.1 µM]
CS(=O)(=O)Nc1cccc(Nc2nccc3[nH]c(-c4cccc(C(F)(F)F)c4)cc23)c1,/,-7.4,/,/,/
Cc1cccc(NC(=O)C(NS(=O)(=O)c2cccc3nsnc23)c2ccccc2)c1C (stereo not given),?,-2.5,10.7%,/,-5.3%[46.1 µM]
COc1ccc(C(=O)c2cn(Cc3ccccc3F)c3cc4c(cc3c2=O)OCO4)cc1,4.0%[46.1 µM],-2.2,0.0%,/,5.2%[46.1 µM]
CC(C)c1c(C(=O)NCCN2CCOCC2)cnn1-c1nccc(-c2ccco2)n1,/,/,1.4%,/,/
CC(=C/c1ccccc1)/C=N/NC(=O)c1ccccn1,?,6.6,?,0.9%,?
CCCc1ncc(CN2CCC(C(=O)Nc3cccc(-c4cscn4)c3)CC2)cn1,/,-25.3,-27.4%,11.2µM*,/
COc1cc(CNCCO)ccc1OCC(=O)Nc1ccc(Br)cc1,-29.4%,55.0,4.0%,5.62µM*,20.6%
Cc1cccc(NC(=O)CSc2nnc(N)s2)c1,/,-8.4,-2.9%,/,-0.8%[46.1 µM]
COc1cccc(-c2nnc(NC(=O)c3ccc(S(=O)(=O)N4CC(C)OC(C)C4)cc3)o2)c1 (stereo not given),?,-94.4*,-11.4%,?,?
Cn1nccc1C(=O)N(CCN1CCCCC1)CC1CCCN(C2CCCC2)C1 (stereo not given),?,34.3,50.9%,14.1µM*,0.1%
CN1c2ccccc2N(C)C1(C)c1ccccc1,?,-92.8*,0.0%,-4.6%,?
COc1cc(CNC(C)C)ccc1OCC(=O)Nc1cccc2ccccc12,-16.2%,-6.1,2.3%,?,3.6%
Cc1ccc(-c2cc[n+](Cc3ccccc3)cc2)cc1,?,?,?,?,-20.4%
CSc1ccccc1C(=O)NCC1Cc2cc(F)cc(-c3cnccn3)c2O1 (stereo not given),/,/,-8.7%,/,/
COc1ccc(-c2c(C(=O)c3ccccc3)[nH]c(N)c2C(=O)c2ccccc2)cc1OC,/,-70.4*,-22.3%,/,/
Cc1cccc(-n2ncc3c2CCCC3NC(=O)c2ccc[n+]([O-])c2)c1C (stereo not given),/,?,-25.7%,12.6µM*,/
Cc1ccc(S(=O)(=O)NC(CC(N)=O)C(=O)O)cc1 (stereo not given),?,-38.7,0.2%,1.4%,?
CCc1nc(C)cc2c1sc1ccccc12,11.8%[46.1 µM],37.9,0.0%,?,17.3%
SMILES,MARV entry inh,HCMV antiviral,FMDV inh,HCV inh,LASV entry inh
Oc1ccc(/C=N/Nc2ccnc3cc(Cl)ccc23)c(O)c1,1.9%,-25.6,26.3%,10µM*,/
Cc1ccccc1NC(=O)c1c(NC(=O)C(C)Oc2cccc(Cl)c2)sc2c1CCCC2 (stereo not given),/,31.8,-5.2%,/,-2.5%[46.1 µM]
COc1ccc(-c2cc3nc(-c4ccccc4)cc(N4CCCC(O)C4)n3n2)cc1 (stereo not given),/,-30.3,-10.2%,6.31µM*,/
COc1cc(=O)n2c(c1C(=O)NCc1ccco1)CCN(C(=O)c1ccc(C)c(C)c1)CC2,/,/,-10.5%,/,/
COc1ccc(CNC(=O)C2CCCN2c2nc(C)c3ccccc3n2)cc1 (stereo not given),/,/,-2.3%,/,/
CCc1ccc(-c2cc(C)no2)cc1S(=O)(=O)Nc1ccc(Cl)cc1,/,0.0,46.6%,/,-17.5%[46.1 µM]
CCC(=O)Nc1nnc(SCC(=O)c2ccc3c(c2)Cc2ccccc2-3)s1,?,-18.6,/,13.3%,6.51µM*
Cc1c(Cl)cccc1N/C(SCC(=O)N1CCCCCC1)=C(/C#N)c1nc2ccccc2s1,11.2µM*,-101.3*,?,?,?
CCN1CCN(Cc2c(O)ccc3c(=O)c(Oc4ccccc4Cl)c(C(F)(F)F)oc23)CC1,19.3%[46.1 µM],3.0,-27.9%,/,7.0%[46.1 µM]
CCC(c1nnnn1-c1c(C)cccc1C)N1CCN(C/C=C/c2ccccc2)CC1 (stereo not given),/,-67.7*,-15.0%,/,/
O=C(NCc1ccccc1F)C1CCCN(C(=O)N2CCOc3ccccc32)C1 (stereo not given),/,-11.8,0.0%,/,-4.5%[46.1 µM]
COc1ccc(NC(=O)c2c(C)oc3ccc(O)c(CN4CCN(Cc5ccccc5)CC4)c23)cc1,?,?,-21.8%,/,?
Cc1cn(C)c(CC(=O)N2CCN(c3cccc(C(F)(F)F)c3)CC2)c1C(=O)O,/,-14.7,-22.5%,/,19.2%[46.1 µM]
Cc1ccc2cc3cc(C(=O)NCCCN4CCCC4)oc3nc2c1,/,?,-18.9%,14.1µM*,/
C/C(=N\NC(=O)CNC(=O)C(c1ccccc1)c1ccccc1)c1ccc(C(C)(C)C)cc1,-6.4%,-75.6*,-2.0%,20.8%,-4.6%
CC1Cc2cc(S(=O)(=O)NCc3ccc(F)cc3)ccc2N1C(=O)C1CCC1 (stereo not given),/,?,-15.6%,/,-4.7%[46.1 µM]
COc1ccc2cc3cc(C(=O)Nc4ccccc4N4CCN(C)CC4)oc3nc2c1,-16.5%,-22.3,?,10µM*,13.3%
COc1ccc(C(=O)NC(=C(Cl)Cl)S(=O)(=O)c2ccc(C)cc2)cc1,/,35.3,-3.9%,-10.5%,/
Cc1ccc2c(c1)c1c3n2CCN(CC(N)=O)C3CCC1 (stereo not given),-2.8%[46.1 µM],-98.0*,-2.5%,?,24.1%[46.1 µM]
COc1cc(/C=C/c2ccc3c(Br)cc(Br)c(O)c3n2)ccc1O,/,-99.7*,?,8.91µM*,/
CN1CCN(Cc2ccc(Sc3ccc(Cl)cc3)c([N+](=O)[O-])c2)CC1,?,-71.2*,-26.2%,?,-8.3%
Cc1cc(OCC(=O)Nc2ccccc2N2CCOCC2)c(C(C)C)cc1Cl,/,-65.7*,?,?,/
Cc1ccc(/C=C2\SC(=S)N(CCCC(=O)Nc3ccc(O)cc3)C2=O)cc1,13.7%[46.1 µM],-94.8*,-5.0%,-29.0%,?
Cn1c2ccccc2c2cc(/C=N/NC(=O)c3ccccc3F)ccc21,/,-2.9,-6.4%,14.1µM*,/
Clc1ccc(OCCCCN2CCCCC2)cc1,?,/,-14.7%,?,-18.5%[46.1 µM]
COC(=O)c1cc2oc(C)cc2n1CC(=O)Nc1ccc(C)c(C)c1,1.2%,20.3,48.3%,3.98µM*,?
O=C(CN1CCCCC1)N1c2ccccc2Oc2ccccc21,-26.5%,-3.2,-12.0%,-3.6%,8.4%
CCOC(=O)CCS(=O)(=O)c1nc(-c2ccccc2)cc(C(F)(F)F)n1,6.31µM*,/,20µM*,10µM*,12.6µM*

# From PubChem
